About 190 (3.5%) of roughly 5,400 compounds showed an effect of 50% or more. What follows is part of a selection rich in strong results, with near analogues and random picks from the rest.

This assay deals with Vero-E6. Kind of assay: primary screen, phospholipidosis by LipidTOX staining; higher = more effect of the substance. The note with it: 10 µM. The protocol: To measure drug-induced PLD in Vero-E6 cells, we used the HCS LipidTOX Red Phospholipidosis Detection Reagent (Invitrogen, #H34351), which is non-toxic to cell growth and remains well retained after aldehyde fixation. In this setup, compounds (at 10 μM concentration) and controls (amiodarone: 10 μM concentration; DMSO: 0.1 v/v %) were added to clear-bottom, 384-well plates (PhenoPlate 384-well, black, optically clear flat bottom, tissue-culture treated, Revvity #6057302) using the Echo Liquid Handler (Labcyte).
For `O=C(O)c1ccc2[nH]cc(CCCCN3CC=C(c4ccccc4)CC3)c2c1`, the result_ITMP is on record as -12.5%. The value for `CC(CN(C)C)CN1c2ccccc2CCc2ccccc21` (centres unmarked) was 34.6%; that for `N=C(N)SCCc1ccc(OCc2ccc([N+](=O)[O-])cc2)cc1` was 70%; that for `O=C([O-])c1cc(/N=N/c2ccc(O)c(C(=O)[O-])c2)ccc1O` was -2.29%. The value for `COc1ccc(/C=C\c2cc(OC)c(OC)c(OC)c2)cc1OP(=O)([O-])[O-]` was 11.6%. As for `O=P([O-])(O)C(Cl)(Cl)P(=O)([O-])O`, the result_ITMP was -2.27%. Next, `C[C@H]1[C@H](OC(=O)CCC(=O)O)O[C@@H]2O[C@@]3(C)CC[C@H]4[C@H](C)CC[C@@H]1[C@@]24OO3`: 7.77%; `O=C([O-])CCC/C=C\C[C@@H]1[C@@H](/C=C/[C@@H](O)COc2cccc(Cl)c2)[C@H](O)C[C@@H]1O` (racemic): -1.06%; `O=C(NCCN1CCOCC1)c1ccc(Cl)cc1`: -6.19%.

Turning to `CN1CCC2=C(C1)c1ccccc1Cc1ccccc12`, the result_ITMP came out at 52.7%. The value for `CC(C)[C@@H]1C(=O)N(S(C)(=O)=O)[C@@H]2CCN(C(=O)/C=C/CN3CCCCC3)[C@H]21` was 0.42%; that for `CCCC1(CCC)CCC2(CCN(CCCN(CC)CC)C2)CC1` was 109%. With `C=CC(=O)Nc1cccc(Oc2nc(Nc3ccc(N4CCN(C)CC4)cc3)nc3ccsc23)c1`, the result_ITMP is given as 37.8%. As to `CC(O)(P(=O)([O-])O)P(=O)([O-])O`, the result_ITMP amounted to -0.98%.

Consider `Nc1cccc(CNC(=O)c2ccc(Oc3ccc(OCc4cccc(F)c4)cc3)nc2)c1`, for which the result_ITMP is recorded as -1.49%. Next, `OC[C@@H](O)[C@@H](O)[C@@H](O)CO`: -6.6%; `C/C=C(\C(=C\C)c1ccc(O)cc1)c1ccc(O)cc1`: 0.7%.

In the case of `COc1cc2c(NC3CCN(C(C)C)CC3)nc(C3CCCCC3)nc2cc1OCCCN1CCCC1`, the result_ITMP is listed as 60.7%.

For the compound `Cc1ccccc1C(c1ccccc1C)N1C2CCC1CC(O)(c1ccccc1)C2` (centres unmarked), the result_ITMP is listed as -2.82%. For `CNC(=O)c1nn(C)c2c1C(C)(C)Cc1cnc(Nc3ccc(N4CCN(C)CC4)cc3)nc1-2`, the result_ITMP worked out at 54.6%. The value for `COc1ccc2c(C)nc(Nc3nc(=O)c(C)c(C)[nH]3)nc2c1` was 0.3%. Next, `CN1C/C=C/CCOc2cccc(c2)-c2ccnc(n2)Nc2cccc(c2)C1`: -2.04%; `COc1ccc(C(=O)/C(Cc2cc(OC)c(OC)c(OC)c2)=C(\C(=O)[O-])c2ccc3c(c2)OCO3)cc1`: -3.57%; `O=C(O)CC/C=C\C[C@@H]1CO[C@H](c2ccccc2Cl)O[C@@H]1c1ccccc1O` (racemic): -1.11%. Next, `N=C(N)Nc1nc(CSCCN/C=N/S(=O)(=O)c2ccc(Br)cc2)cs1`: 0.59%.

For the compound `CO[C@H]1/C=C/O[C@@]2(C)Oc3c(C)c(O)c4c(O)c(cc([O-])c4c3C2=O)NC(=O)/C(C)=C\C=C\C(C)[C@H](O)[C@@H](C)[C@@H](O)[C@@H](C)[C@H](OC(C)=O)[C@@H]1C` (some centres unmarked), the result_ITMP is -1.11%.

On to `CCC[C@@H]1C[C@@H](C(=O)N[C@@H]([C@H]2O[C@H](SC)[C@H](OP(=O)(O)O)[C@@H](O)[C@H]2O)[C@H](C)Cl)N(C)C1`, for which the result_ITMP is -1.73%. The value for `NC(Cc1c[nH]c2ccc(O)cc12)C(=O)O` (centres unmarked) was -1.81%.

As for `C[C@H](N)Cn1ccc2cc(F)c(Cl)cc21`, the result_ITMP is given as 50.7%.

Regarding `Cc1ccc(C(=O)C(C)CN2CCCCC2)cc1` (centres unmarked), the result_ITMP is -4.52%.

On to `C=C1/C(=C\C=C2/CCC[C@]3(C)[C@@H]([C@H](C)/C=C/C=C/C(O)(CC)CC)CC[C@@H]23)C[C@@H](O)C[C@@H]1O`, for which the result_ITMP is -2.42%. Take `O=C(CCc1ccncc1)NNC(=O)N1Cc2ccccc2Oc2ccc(Cl)cc21`: the result_ITMP is recorded as -1.3%. Next, `c1ccc([C@@H]2C[C@H]2NC2CCNCC2)cc1`: 27.9%; `O=C(Nc1ccc(CN2CCOCC2)cc1)c1ccc(-c2cccc(Cl)c2)o1`: 56.3%. As to `Cn1nc(C(C)(C)C)cc1C(=O)N[C@@H](Cc1cccc(Cl)c1)C(=O)NCC#N`, the result_ITMP is listed as -8.49%. Next, `O=C1[C@@H]2[C@H]3CC[C@H](C3)[C@@H]2C(=O)N1CCCCN1CCN(c2ncccn2)CC1`: -0.39%. For the compound `C[C@@H](NCCCc1cccc(C(F)(F)F)c1)c1cccc2ccccc12`, the result_ITMP was 61.8%. The value for `OCCNC1CCCc2c1[nH]c1ccc(-c3ccccc3)cc21` (centres unmarked) was 89.4%. For `OCCN1CCN(CC/C=C2/c3ccccc3Sc3ccc(Cl)cc32)CC1`, the result_ITMP is 17.9%. Next, `CN1CCN(CCOc2cc(OC3CCOCC3)c3c(Nc4c(Cl)ccc5c4OCO5)ncnc3c2)CC1`: 58.5%; `CC(=O)Nc1ccc(C(=O)NC(C)(C)C)cc1`: -9.36%; `COc1cccc(Nc2ncnn3ccc(CN4CC[C@@H](N)[C@H](O)C4)c23)c1`: 59%. As for `O=c1nc[nH]c2c1cnn2[C@@H]1O[C@H](CO)[C@@H](O)[C@H]1O`, the result_ITMP is 2.43%. The value for `COc1cccc([C@@H](C)NCCCc2ccccc2Cl)c1` was 70.1%. The value for `CCCN1C[C@@H](NS(=O)(=O)N(CC)CC)C[C@@H]2Cc3c(O)cccc3C[C@H]21` was 0.96%; that for `CCN1CCC(n2cc(CNc3cc(Cl)c4ncc(C#N)c(Nc5ccc(F)c(Cl)c5)c4c3)nn2)CC1` was 9.34%. Next, `O=C(Nc1ccc(F)cc1)N1CCc2ccccc2C1c1ccc(C(F)(F)F)cc1` (centres unmarked): -0.7%; `CC(C)(C)C(=O)Oc1ccc(S(=O)(=O)Nc2ccccc2C(=O)NCC(=O)[O-])cc1`: -1.15%. `CSCCC(N)C(=O)O` (centres unmarked): the result_ITMP is listed as -3.06%. Next, `Cc1cccc(C)c1-n1c(=O)c2cnc(Nc3ccc(N4CCN(C)CC4)cc3)nc2n2c3ccccc3nc12`: 81.7%; `N=C(N)NCCC[C@@H](NC(=O)[C@@H]1CCCN1C(=O)[C@@H]1CSSC[C@H](N)C(=O)N[C@@H](Cc2ccc(O)cc2)C(=O)N[C@@H](Cc2ccccc2)C(=O)N[C@@H](CCC(N)=O)C(=O)N[C@@H](CC(N)=O)C(=O)N1)C(=O)NCC(N)=O`: -1.55%; `O=C(O)c1ccccc1-c1ccc(C(F)(F)F)cc1`: -4.47%.

For the compound `COc1ccc2c(c1)CN(C)CC2c1ccc(Cl)c(Cl)c1` (centres unmarked), the result_ITMP stood at 12.7%. The value for `CC[C@]1(O)C[C@@H]2C[N@@](CCc3c([nH]c4ccccc34)[C@@](C(=O)OC)(c3cc4c(cc3OC)N(C=O)[C@H]3[C@@](O)(C(=O)OC)[C@H](OC(C)=O)[C@]5(CC)C=CCN6CC[C@]43[C@@H]65)C2)C1` was 1.05%; that for `CC(=O)c1ccc2c(c1)N(CCCN1CCC(CCO)CC1)c1ccccc1S2` was 50.4%. The value for `C[C@@H]1CN(Cc2ccc(F)cc2)[C@@H](C)CN1C(=O)c1cc2c(C(=O)C(=O)N(C)C)cn(C)c2cc1Cl` was -5.07%; that for `CC(C)(N)c1cc(C(=O)N[C@@H]2CCc3ccc(OC4=C5CCC(=O)N=C5NC=C4)cc3C2)cc(C(F)(F)F)c1` was 28.9%; that for `CCC[C@@H]1CC2=CC(=O)CC[C@]2(C)[C@H]2CC[C@@]3(C)[C@@H](CC[C@@]3(O)CCC(=O)[O-])[C@H]12` was -2.26%. The value for `C[N+](C)(C)CC(=O)[O-]` was -1.21%.

On to `COc1cc2c(NC3CCN(C(C)C)CC3)nc(N3CCC(F)(F)CC3)nc2cc1OCCCN1CCCC1`, for which the result_ITMP is given as 8.94%. Turning to `COc1cc(N)c(Cl)cc1C(=O)NC1CN2CCC1CC2` (centres unmarked), the result_ITMP stood at -9.6%.

`Cc1cc2nc3c(=O)[nH]c(=O)nc-3n(C[C@@H](O)[C@@H](O)[C@@H](O)COP(=O)([O-])O)c2cc1C`: the result_ITMP was 1.6%. Next, `CC(CN(C)C)CN1c2ccccc2Sc2ccc(C#N)cc21` (centres unmarked): 42.4%; `NCC(O)(CS(=O)(=O)O)c1ccc(Cl)cc1` (centres unmarked): -4.58%. The value for `CCCCCCCC(=O)N[C@H](CN1CCCC1)[C@H](O)c1ccc2c(c1)OCCO2` was 51.9%; that for `CC(=O)NCCCS(=O)(=O)[O-]` was 7.64%; that for `COc1cc2c(cc1F)C(c1ccccc1Cl)=NC1=C(C)NNC1=N2` was -1.52%. In the case of `CCCC(CCC)C(=O)[O-]`, the result_ITMP was -5.85%.

As to `C=C[C@H]1C[N@]2CC[C@H]1C[C@@H]2[C@@H](O)c1ccnc2ccc(OC)cc12`, the result_ITMP came to 11.5%.

Regarding `Cc1cc2c(s1)Nc1ccccc1N=C2N1CCN(C)CC1`, the result_ITMP is -8.9%. Next, `Cn1cc(C2=C(c3cn(CCCSC(=N)N)c4ccccc34)C(=O)NC2=O)c2ccccc21`: 15.8%. The value for `C/C(=N\NC(=S)NNC(=S)Nc1ccccc1Cl)c1ccccn1` was -0.18%; that for `C=CCN(C)CCCCCCOc1ccc(C(=O)c2ccc(Br)cc2)c(F)c1` was 92.9%; that for `CCN1CCN(Cc2ccc(C(=O)Nc3ccc(C)c(Oc4ccc5c(c4)CC(=O)N5)c3)cc2C(F)(F)F)CC1` was 99.1%. The value for `O=C(O)c1ccccc1NC(=O)N1CCC(c2ccccc2C(F)(F)F)CC1` was -0.92%. In the case of `C[C@@]12C(=O)OC(=O)[C@]1(C)[C@H]1CC[C@@H]2O1`, the result_ITMP is recorded as 7.41%. `c1ccc(Oc2nc(NC3CCCCC3)c3nc[nH]c3n2)cc1`: the result_ITMP was determined as -2.48%. The value for `Clc1ccccc1CN1CCc2sccc2C1` was 5.84%; that for `C[C@@H](Oc1cc(-n2cnc3ccc(CN4CCN(C)CC4)cc32)sc1C(N)=O)c1ccccc1C(F)(F)F` was 75.1%. For the compound `Nc1nc(=O)c2c([nH]1)NCC(CNc1ccc(C(=O)N[C@@H](CCC(=O)[O-])C(=O)[O-])cc1)N2C=O` (some centres unmarked), the result_ITMP was -2.25%. The value for `CO[C@@H]1[C@H](OC(=O)NC(=O)CCl)CC[C@]2(CO2)[C@H]1[C@@]1(C)O[C@@H]1CC=C(C)C` was 16.1%; that for `Cc1c(N(C)CS(=O)(=O)[O-])c(=O)n(-c2ccccc2)n1C` was -4.64%. The value for `CC[C@H]1[C@@H](O)[C@@H]2[C@H](CC[C@]3(C)[C@@H]([C@H](C)CCOS(=O)(=O)[O-])CC[C@@H]23)[C@@]2(C)CC[C@@H](O)C[C@@H]12` was -1.93%; that for `COc1ccc2[nH]cc(C3=CCNCC3)c2c1` was -0.41%.

On to `COC(=O)[C@@]12OC[C@]34[C@H]([C@@H](O)[C@@H]1O)[C@@]1(C)CC(=O)C(O)=C(C)[C@@H]1C[C@H]3OC(=O)[C@H](OC(=O)/C=C(\C)C(C)C)[C@@H]24`, for which the result_ITMP was found to be -3.12%. The value for `C[C@]12CCC(=O)C=C1CCC1C2CC[C@@]2(C)C1CC[C@@H]2O` (some centres unmarked) was 2.46%. Consider `CN1C2CC(O)[C@H]1C[C@@H](OC(=O)[C@H](CO)c1ccccc1)C2` (mixture of isomers), for which the result_ITMP was determined as -3.11%. Next, `O=C(O[C@H]1CN2CCC1CC2)N1CCc2ccccc2[C@@H]1c1ccccc1`: 59.2%; `Cc1ccc(C)c(Oc2ccncc2C(=O)N2CCN(C3CC3)c3ccccc32)c1`: -4.61%.

Source of the values: PMC13083723 (Patterns, 2026).
